Test results taken from PubChem BioAssay (NCI).
About 83,000 compounds went through this panel and 20% of them were active in at least one assay; those are over-represented in the sample as a whole.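 48-hour exposure, single concentration, 96-well plates; percent growth endpoint where 0 means no net growth. Active: below 10.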 Calls of active or inactive are those of the source.

Experiments:
Assay in all cases: NCI-60 one-dose screen, 48 h (100 = growth as untreated, 0 = no growth, -100 = all killed)
NCI-H23 lung = settings: 10 µM unless noted
NCI-H226 lung = settings: 10 µM unless noted
NCI-H322M lung = settings: 10 µM unless noted
HOP-62 NSCLC = settings: 10 µM unless noted
NCI-H460 lung = settings: 10 µM unless noted
NCI-H522 lung = settings: 10 µM unless noted
A549/ATCC NSCLC = settings: 10 µM unless noted
786-0 renal = settings: 10 µM unless noted
COLO 205 colon = settings: 10 µM unless noted
DU-145 prostate = settings: 10 µM unless noted
K-562 leukemia = settings: 10 µM unless noted
MALME-3M melanoma = settings: 10 µM unless noted
MDA-MB-231 breast = settings: 10 µM unless noted
RXF 393 renal = settings: 10 µM unless noted
SF-268 CNS = settings: 10 µM unless noted
SF-295 CNS = settings: 10 µM unless noted
SF-539 CNS = settings: 10 µM unless noted
UACC-257 melanoma = settings: 10 µM
M14 melanoma = settings: 10 µM unless noted
HOP-92 NSCLC = settings: 10 µM unless noted

Measured: growth

CCN1C(=O)N(CC)C2C1NN=C1SC(c3ccccc3)=CC(=O)N12 (stereo not drawn)
active: NCI-H460 lung 6.45% | NCI-H522 lung -42.6% | COLO 205 colon -40.3% | RXF 393 renal -11.1% | SF-539 CNS -8.38% | M14 melanoma 5.39%
inactive: NCI-H23 lung 33% | NCI-H226 lung 40.4% | NCI-H322M lung 50.6% | HOP-62 NSCLC 30.7% | A549/ATCC NSCLC 36.3% | 786-0 renal 37.6% | DU-145 prostate 26% | K-562 leukemia 11.7% | MALME-3M melanoma 46.7% | MDA-MB-231 breast 38.8% | SF-268 CNS 62.4% | SF-295 CNS 11.1% | UACC-257 melanoma 63.6%

Cc1ccc(NC(=O)c2cccc(CN3CCN(C)CC3)c2)cc1Oc1ccc(-c2[nH]nc3ncnc(N)c23)cc1
inactive: NCI-H23 lung 75.6% | NCI-H226 lung 76.9% | NCI-H322M lung 83.9% | HOP-62 NSCLC 80.9% | NCI-H460 lung 72.8% | NCI-H522 lung 77.1% | A549/ATCC NSCLC 61.9% | 786-0 renal 40.8% | COLO 205 colon 10.1% | DU-145 prostate 81.9% | K-562 leukemia 10.6% | MALME-3M melanoma 49.2% | MDA-MB-231 breast 60.7% | RXF 393 renal 23.3% | SF-268 CNS 73.8% | SF-295 CNS 78% | SF-539 CNS 62% | UACC-257 melanoma 75.4%

COc1ccc2c(c1)oc1c3[nH]c4ccccc4c3c3c(c21)C(=O)N(O)C3=O
inactive: NCI-H23 lung 31.6% | NCI-H226 lung 79.9% | NCI-H322M lung 65.5% | HOP-62 NSCLC 13.2% | NCI-H522 lung 43% | A549/ATCC NSCLC 74.3% | 786-0 renal 31.1% | COLO 205 colon 69.5% | DU-145 prostate 38.2% | K-562 leukemia 31.2% | MALME-3M melanoma 64.4% | MDA-MB-231 breast 82.9% | RXF 393 renal 31.9% | SF-268 CNS 33.5% | SF-295 CNS 29.7% | SF-539 CNS 28.9% | UACC-257 melanoma 78.8% | M14 melanoma 29.9%
active: NCI-H460 lung 5.34%

Oc1ccc(CSc2nnc(-c3ccncc3)n2-c2ccccc2)c2cccnc12
inactive: NCI-H23 lung 22.4% | NCI-H226 lung 50.8% | NCI-H322M lung 34% | HOP-62 NSCLC 17% | A549/ATCC NSCLC 25.5% | 786-0 renal 29.1% | COLO 205 colon 102% | DU-145 prostate 28.2% | K-562 leukemia 18.4% | MALME-3M melanoma 31.8% | MDA-MB-231 breast 30.7% | RXF 393 renal 23.6% | SF-268 CNS 23.1% | SF-539 CNS 21.1% | UACC-257 melanoma 10.7% | M14 melanoma 23.1%
active: NCI-H460 lung 5.96% | NCI-H522 lung 3.95% | SF-295 CNS 4.58%

Oc1ccccc1/C=N/Nc1nc(N/N=C/c2ccccc2O)nc(N2CCOCC2)n1
active: RXF 393 renal -0.648%
inactive: NCI-H23 lung 41.5% | NCI-H226 lung 23.3% | NCI-H322M lung 44.5% | HOP-62 NSCLC 25.7% | NCI-H460 lung 32.5% | NCI-H522 lung 60.9% | A549/ATCC NSCLC 13% | 786-0 renal 30.3% | COLO 205 colon 48% | DU-145 prostate 35.5% | K-562 leukemia 25.4% | MALME-3M melanoma 52.6% | MDA-MB-231 breast 36.3% | SF-268 CNS 72.3% | SF-295 CNS 19.6% | SF-539 CNS 51.8% | UACC-257 melanoma 53.3% | M14 melanoma 37.6%

N#Cc1c(NC(=O)c2ccccc2C(F)(F)F)sc2c1CCC(=O)C2
active: NCI-H23 lung 3.19% | NCI-H522 lung -4.76% | COLO 205 colon -18.2% | MALME-3M melanoma -17.3% | MDA-MB-231 breast 3.09% | RXF 393 renal -23.8% | SF-539 CNS -28.9% | UACC-257 melanoma -9.8%
inactive: NCI-H226 lung 13.6% | NCI-H322M lung 95.5% | HOP-62 NSCLC 33% | NCI-H460 lung 13.5% | A549/ATCC NSCLC 75.4% | 786-0 renal 28.7% | DU-145 prostate 33.8% | K-562 leukemia 10.9% | SF-268 CNS 18.9% | SF-295 CNS 11%

COc1ccc(NC(=O)Cn2cc(CN3C(=O)c4ccc([N+](=O)[O-])cc4C3=O)nn2)cc1
inactive: NCI-H23 lung 99.7% | NCI-H226 lung 96.4% | NCI-H322M lung 106% | HOP-62 NSCLC 107% | NCI-H460 lung 106% | NCI-H522 lung 99.9% | A549/ATCC NSCLC 102% | 786-0 renal 107% | COLO 205 colon 122% | DU-145 prostate 113% | K-562 leukemia 98.1% | MALME-3M melanoma 101% | MDA-MB-231 breast 91.4% | SF-268 CNS 109% | SF-295 CNS 113% | SF-539 CNS 100% | UACC-257 melanoma 97.7% | M14 melanoma 108%

CC[C@@](C)(NC(=O)C(C)(C)NC(=O)[C@@H](NC(=O)[C@@H]1CCCN1C(=O)C(C)(C)NC(=O)[C@H](CC(C)C)NC(=O)CNC(=O)C(C)(C)NC(=O)[C@@H](NC(=O)C(C)(C)NC(=O)[C@H](CCC(N)=O)NC(=O)[C@H](C)NC(=O)C(C)(C)NC(=O)[C@H](C)NC(=O)C(C)(C)NC(=O)[C@@H]1CCCN1C(=O)C(C)(C)NC(C)=O)C(C)C)C(C)C)C(=O)N[C@@H](CCC(N)=O)C(=O)N[C@@H](CCC(N)=O)C(=O)N[C@H](CO)Cc1ccccc1
active: HOP-92 NSCLC -13.3% [4.25 µM] | NCI-H522 lung -1.04% [4.25 µM] | COLO 205 colon -12.5% [4.25 µM] | MALME-3M melanoma -21.3% [4.25 µM]
inactive: NCI-H23 lung 14.9% [4.25 µM] | NCI-H226 lung 61.3% [4.25 µM] | NCI-H322M lung 58.4% [4.25 µM] | HOP-62 NSCLC 51.9% [4.25 µM] | A549/ATCC NSCLC 50.1% [4.25 µM] | 786-0 renal 77.2% [4.25 µM] | DU-145 prostate 30.9% [4.25 µM] | K-562 leukemia 29.1% [4.25 µM] | MDA-MB-231 breast 32.4% [4.25 µM] | RXF 393 renal 29.1% [4.25 µM] | SF-268 CNS 31.6% [4.25 µM] | SF-295 CNS 86.6% [4.25 µM] | SF-539 CNS 28.7% [4.25 µM] | M14 melanoma 65.9% [4.25 µM]
